Measured values as given in PubChem BioAssay.
Activity calls are given as the source filed them.

Tests used:
[1] = system: Plasmodium falciparum Sir2 (PF13_0152, Sir2A); experiment: Plasmodium falciparum Sir2A binding compounds – biochemical, small-molecule microarray, 635 nm fluorescence, primary screen (AID 1098); settings: fluorescence 635 nm, higher = more signal;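 also: score merges spot fluorescence intensity with its signal-to-noise ratio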
[2] = probe aDKK1 binding to arrayed compounds – biochemical, biotinylated probe, 635/667 nm fluorescence, primary screen (AID 1099); settings: small-molecule microarray, higher = more signal;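 also: score merges 667nm spot fluorescence with signal to noise across triplicate slides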
[3] = probe aCHRDL2 binding to arrayed compounds – biochemical, biotinylated probe, 635/667 nm fluorescence, primary screen (AID 1100); settings: small-molecule microarray, higher = more signal
[4] = change in splice reporter luminescence, either direction, cell-based, HEK293, spliceosome inhibition project, primary screen (AID 1101); settings: HEK293 splicing luciferase reporter, 24 h, higher = more signal, called active from +8 up or from −8 down;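 also: HEK293 cells carrying a splicing-competent luciferase reporter gene; test concentration not given here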
[5] = target: Fibroblast growth factor 10 (Homo sapiens) (UniProt O15520); experiment: compounds binding fibroblast growth factor 10 – biochemical, small-molecule microarray, 635 nm fluorescence, primary screen (AID 1102); settings: FGF10 binding, fluorescence 635 nm, higher = more signal
Sequence of Fibroblast growth factor 10 (Homo sapiens) (O15520 whole entry, looked up): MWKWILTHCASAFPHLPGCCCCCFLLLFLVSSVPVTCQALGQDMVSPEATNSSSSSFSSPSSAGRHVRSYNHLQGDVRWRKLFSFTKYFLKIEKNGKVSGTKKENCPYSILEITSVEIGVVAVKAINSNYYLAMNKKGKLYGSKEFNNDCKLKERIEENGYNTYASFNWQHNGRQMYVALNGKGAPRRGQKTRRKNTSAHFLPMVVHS

[6] = system: glycogen synthase kinase-3 (GSK3A per assay name; protocol says GSK3B); experiment: compounds binding glycogen synthase kinase-3 – biochemical, small-molecule microarray, 635 nm fluorescence, GSK3A, primary screen (AID 1103); settings: fluorescence 635 nm, higher = more signal; also: the record names both GSK3A and GSK3B
[7] = target: Epidermal growth factor receptor (Homo sapiens) (UniProt P00533); experiment: compounds binding epidermal growth factor receptor – biochemical, small-molecule microarray, 635 nm fluorescence, primary screen (AID 1104); settings: EGFR binding, higher = more signal;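 also: score merges 667 nm emission intensity with spot signal to noise over triplicate slides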
Sequence of Epidermal growth factor receptor (Homo sapiens) (P00533 whole entry, looked up): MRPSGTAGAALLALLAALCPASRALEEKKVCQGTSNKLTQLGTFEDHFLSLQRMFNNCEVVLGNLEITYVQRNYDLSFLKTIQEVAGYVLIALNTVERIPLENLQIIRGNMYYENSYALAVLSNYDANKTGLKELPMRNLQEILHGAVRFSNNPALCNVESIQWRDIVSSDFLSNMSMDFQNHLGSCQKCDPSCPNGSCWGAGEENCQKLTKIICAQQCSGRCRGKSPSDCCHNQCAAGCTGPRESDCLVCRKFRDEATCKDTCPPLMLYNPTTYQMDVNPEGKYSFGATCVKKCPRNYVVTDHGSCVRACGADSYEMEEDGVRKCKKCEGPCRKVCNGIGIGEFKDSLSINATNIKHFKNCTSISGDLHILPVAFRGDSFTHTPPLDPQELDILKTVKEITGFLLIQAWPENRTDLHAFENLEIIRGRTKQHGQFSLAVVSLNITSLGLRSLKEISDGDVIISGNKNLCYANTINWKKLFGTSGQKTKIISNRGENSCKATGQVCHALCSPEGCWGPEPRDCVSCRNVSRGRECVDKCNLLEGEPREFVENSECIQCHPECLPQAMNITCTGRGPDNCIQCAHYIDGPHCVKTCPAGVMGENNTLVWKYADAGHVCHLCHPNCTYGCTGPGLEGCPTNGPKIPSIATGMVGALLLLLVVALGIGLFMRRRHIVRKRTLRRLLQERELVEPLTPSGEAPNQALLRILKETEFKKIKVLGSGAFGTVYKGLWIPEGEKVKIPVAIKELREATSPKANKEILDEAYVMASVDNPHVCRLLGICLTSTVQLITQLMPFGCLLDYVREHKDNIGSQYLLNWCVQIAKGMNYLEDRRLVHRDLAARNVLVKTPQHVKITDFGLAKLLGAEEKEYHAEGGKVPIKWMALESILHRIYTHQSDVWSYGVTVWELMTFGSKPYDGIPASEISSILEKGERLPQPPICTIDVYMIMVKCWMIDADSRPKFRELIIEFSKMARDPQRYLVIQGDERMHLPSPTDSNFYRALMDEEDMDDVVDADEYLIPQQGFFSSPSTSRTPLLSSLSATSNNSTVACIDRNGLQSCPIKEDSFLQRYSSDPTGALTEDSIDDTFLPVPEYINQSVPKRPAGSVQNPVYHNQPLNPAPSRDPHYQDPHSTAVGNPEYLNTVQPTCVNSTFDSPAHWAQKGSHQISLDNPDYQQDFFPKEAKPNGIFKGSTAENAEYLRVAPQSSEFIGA

[8] = target: Follistatin-related protein 3 (Homo sapiens) (UniProt O95633); experiment: compounds binding follistatin-related protein 3 – biochemical, small-molecule microarray, 635 nm fluorescence, primary screen (AID 1105); settings: FSTL3 binding, higher = more signal;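 also: score merges emission near 667 nm and signal to noise per printed spot across three slides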
Sequence of Follistatin-related protein 3 (Homo sapiens) (O95633 whole entry, looked up): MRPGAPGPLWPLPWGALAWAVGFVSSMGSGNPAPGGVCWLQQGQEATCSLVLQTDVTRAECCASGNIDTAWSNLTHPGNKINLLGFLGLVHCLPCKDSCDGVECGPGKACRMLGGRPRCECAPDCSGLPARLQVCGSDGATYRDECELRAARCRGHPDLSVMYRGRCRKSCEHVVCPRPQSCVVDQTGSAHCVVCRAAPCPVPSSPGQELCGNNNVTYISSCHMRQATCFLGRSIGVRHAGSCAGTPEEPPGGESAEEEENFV

[9] = target: Dickkopf-related protein 1 (Homo sapiens) (UniProt O94907); experiment: small molecules binding DKK1 protein – biochemical, small-molecule microarray, 635 nm fluorescence scan, primary screen (AID 1106); settings: higher = more signal;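 also: score merges emission near 667 nm with signal to noise over three replicate slides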
Sequence of Dickkopf-related protein 1 (Homo sapiens) (O94907 whole entry, looked up): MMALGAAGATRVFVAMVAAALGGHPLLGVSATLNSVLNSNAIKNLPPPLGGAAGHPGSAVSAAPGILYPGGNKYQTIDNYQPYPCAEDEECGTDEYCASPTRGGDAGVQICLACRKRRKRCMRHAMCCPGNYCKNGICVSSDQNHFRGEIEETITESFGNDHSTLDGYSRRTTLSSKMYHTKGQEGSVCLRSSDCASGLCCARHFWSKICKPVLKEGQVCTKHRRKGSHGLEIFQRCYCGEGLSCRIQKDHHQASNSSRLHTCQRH

[10] = system: Inhibin beta A chain (activin A); experiment: small molecules binding activin A – biochemical, small-molecule microarray, 635 nm fluorescence scan, primary screen (AID 1107); settings: INHBA, higher = more signal;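 also: mouse activin A protein probed at 4.33 µg/mL on printed slides; score merges bound-protein fluorescence near 667 nm with spot signal-to-noise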
[11] = system: Human papillomavirus type 1a protein E7 (residues 44-93); experiment: small molecules binding HPV E7 44-93 – biochemical, small-molecule microarray, residues 44-93, 635 nm fluorescence, primary screen (AID 1108); settings: fluorescence 635 nm, higher = more signal;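 also: E7 fragment applied at 1 µg/mL in TBST for 1 h at 4 C; score combines spot fluorescence with its signal to noise ratio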
[12] = hepatitis C replication reporter changes, two-sided – Huh7 cells, luciferase reporter, HCV replication inhibitor project, primary screen (AID 1109); settings: Huh7 HCV replicon luciferase reporter, 48 h; higher = more signal;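 also: huh7 hepatoma cells harbouring a luciferase neomycin HCV replicon reporter; luciferase luminescence as measure of HCV replicon replication; test concentration not given here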
[13] = target: Left-right determination factor 2 (Homo sapiens) (UniProt O00292); experiment: small molecules binding LEFTY2 protein – biochemical, small-molecule microarray, 635 nm fluorescence scan, primary screen (AID 1110); settings: higher = more signal
Sequence of Left-right determination factor 2 (Homo sapiens) (O00292 whole entry, looked up): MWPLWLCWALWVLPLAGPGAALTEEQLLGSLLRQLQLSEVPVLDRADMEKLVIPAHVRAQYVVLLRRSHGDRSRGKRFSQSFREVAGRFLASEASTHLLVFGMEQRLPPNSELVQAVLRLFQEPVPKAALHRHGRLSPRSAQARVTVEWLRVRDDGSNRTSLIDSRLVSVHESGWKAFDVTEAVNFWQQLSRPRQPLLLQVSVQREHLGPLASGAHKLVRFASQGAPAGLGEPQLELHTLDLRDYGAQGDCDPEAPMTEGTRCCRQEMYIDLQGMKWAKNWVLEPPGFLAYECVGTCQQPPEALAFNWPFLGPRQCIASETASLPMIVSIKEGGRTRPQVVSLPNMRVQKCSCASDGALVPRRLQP

[14] = target: Calmodulin-1 (Homo sapiens) (UniProt P0DP23); experiment: small molecules binding calmodulin-1 with EGTA – biochemical, small-molecule microarray, Cy5-labelled CALM1, profiling panel (AID 1111); settings: Cy5-CALM1 binding fluorescence, higher = more signal;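 also: labelled calmodulin applied in Tris saline Tween buffer holding calcium plus EGTA and DTT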
[15] = target: Calmodulin-1 (Homo sapiens) (UniProt P0DP23); experiment: small molecules binding Ca-loaded calmodulin-1 – biochemical, small-molecule microarray, Cy5-labelled CALM1, plus calcium, artefact control for SMM control-protein annotation, profiling panel (AID 1112); settings: Cy5-CALM1 binding fluorescence, higher = more signal;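 also: score merges spot fluorescence with signal to noise from triplicate slides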
[16] = probe aWnt5a binding to arrayed compounds – biochemical, biotinylated probe, 635/667 nm fluorescence, primary screen (AID 1113); settings: small-molecule microarray, higher = more signal;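 also: score merges 667 nm fluorescence intensity with signal-to-noise per printed feature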
[17] = probe aShh binding to arrayed compounds – biochemical, biotinylated probe, 635/667 nm fluorescence, primary screen (AID 1114); settings: small-molecule microarray, higher = more signal;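 also: probe is biotin-labelled aShh protein from a stem cell growth factor screen; measures binding of labelled protein to compounds printed on the slide; score merges feature fluorescence at 667 nm with signal-to-noise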
[18] = probe aNog binding to arrayed compounds – biochemical, biotinylated probe, 635/667 nm fluorescence, primary screen (AID 1115); settings: small-molecule microarray, higher = more signal;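 also: probe is biotinylated aNog protein used at 0.15 µg/mL for 1 h at 4 C; z-score combines 667 nm fluorescence of each spot with its signal to noise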
[19] = target: Torsin-1A-interacting protein 1 (Homo sapiens) (UniProt Q5JTV8); experiment: compound microarray binding of lysate hLAP1 – cell lysate, small-molecule microarray, COS7 lysate, 635/667 nm fluorescence, primary screen (AID 1116); settings: 635 nm fluorescence, higher = more signal
Sequence of Torsin-1A-interacting protein 1 (Homo sapiens) (Q5JTV8 whole entry, looked up): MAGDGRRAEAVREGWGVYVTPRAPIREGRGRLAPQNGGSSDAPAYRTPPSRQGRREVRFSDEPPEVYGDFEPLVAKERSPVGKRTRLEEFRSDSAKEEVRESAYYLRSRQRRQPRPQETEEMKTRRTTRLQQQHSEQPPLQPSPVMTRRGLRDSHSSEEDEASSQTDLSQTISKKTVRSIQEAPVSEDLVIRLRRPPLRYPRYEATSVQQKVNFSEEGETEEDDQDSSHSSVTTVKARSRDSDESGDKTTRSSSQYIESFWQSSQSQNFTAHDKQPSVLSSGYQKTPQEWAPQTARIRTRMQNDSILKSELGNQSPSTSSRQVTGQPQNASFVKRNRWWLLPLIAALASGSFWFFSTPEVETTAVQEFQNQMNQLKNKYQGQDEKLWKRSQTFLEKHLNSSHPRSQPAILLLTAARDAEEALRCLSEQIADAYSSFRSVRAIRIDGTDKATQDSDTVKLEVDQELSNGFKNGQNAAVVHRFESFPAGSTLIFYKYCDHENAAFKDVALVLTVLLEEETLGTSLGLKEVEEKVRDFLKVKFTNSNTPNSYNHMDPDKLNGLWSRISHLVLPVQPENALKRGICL

[20] = target: Alpha-bungarotoxin (Bungarus multicinctus) (UniProt P60615); experiment: compounds binding labelled alpha-BTX control protein – biochemical, small-molecule microarray, Alexa647 label, 635/667 nm fluorescence, artefact control for SMM control protein annotation, profiling panel (AID 1117); settings: alpha-BTX-A647 binding fluorescence, higher = more signal
Sequence of Alpha-bungarotoxin (Bungarus multicinctus) (P60615 whole entry, looked up): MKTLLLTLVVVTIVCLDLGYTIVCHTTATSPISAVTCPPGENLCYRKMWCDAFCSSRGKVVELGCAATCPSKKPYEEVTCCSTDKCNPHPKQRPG

Row | SMILES | composite z-score [1] | composite z-score [2] | composite z-score [3] | z-score [4] | composite z-score [5] | composite z-score [6] | composite z-score [7] | composite z-score [8] | composite z-score [9] | composite z-score [10] | composite z-score [11] | z-score [12] | composite z-score [13] | composite z-score [14] | composite z-score [15] | composite z-score [16] | composite z-score [17] | composite z-score [18] | composite z-score [19] | composite z-score [20]
1 | CC(C)C(O)C1C=CC2C(=O)N(C)C(=O)C2N1Nc1ccccc1 (stereo not given) | 0.778 | 1.36 | 0.598 | 1.01 (inactive) | 0.943 | 0.686 | -0.0756 | 0.439 | 0.4 | 0.742 | 0.0819 | 0.247 | 0.163 | 0.774 | -0.473 | 0.175 | 0.679 | 1.66 | 2.27 | 1.25
2 | CCOC(=O)[C@@H]1[C@@H]2C(=O)N(CC)C(=O)[C@@H]2C[C@@H]1Sc1ccccc1 | 0.667 | 0.19 | 0.0774 | 1.33 (inactive) | 0.448 | 0.177 | 0.169 | 0.446 | -0.174 | 0.0622 | 1.35 | -1.33 | 0.0952 | 0.414 | 0.163 | 0.0357 | 0.131 | 0.266 | 0.706 | 1.27
3 | COc1ccc([Si](C)(C)[C@H]2[C@H](CC(=O)N3Cc4ccccc4C[C@H]3CO)O[C@@]3(C(=O)N(Cc4cccc(N5CCCCC5=O)c4)c4ccccc43)[C@@H]2C)cc1 | 1.2 | -0.205 | -0.181 | -0.519 (inactive) | 1.14 | 0.262 | 0.795 | 1.27 | 1.12 | 0.94 | 0.551 | -3.77 | 0.983 | -0.226 | -0.48 | -0.043 | -0.0553 | -0.0206 | 0.547 | 0.244
4 | COc1cc(CO)cc(I)c1O[C@H]1C=C(C(=O)NCCO)C[C@@H](NCc2ccccc2F)[C@@H]1O | 0.947 | -0.28 | -0.18 | -0.977 (inactive) | 1.06 | 0.417 | 0.152 | 0.638 | 0.239 | 0.0253 | 0.509 | -2.62 | 0.365 | -0.154 | -0.327 | -0.264 | -0.138 | -0.103 | 1.4 | 0.109
5 | COCCOC(=O)N1C(=O)[C@@]2(c3cc(C#CC4(O)CCCCCC4)ccc31)[C@H](C(N)=O)[C@H]1C(=O)O[C@H](c3ccccc3)[C@H](c3ccccc3)N1[C@@H]2c1ccccc1OCCO | 1.28 | 0.919 | -0.423 | -1.96 (inactive) | 1.15 | 1.3 | 0.639 | 1.16 | 0.974 | -0.505 | 1.38 | -3.3 | 0.339 | -0.0545 | -0.0174 | -0.0758 | -0.223 | -0.531 | 0.529 | 1.01
6 | COc1cc2c(cc1OC)CN(C(=O)[C@@H]1[C@H]3C(=O)O[C@H](c4ccccc4)[C@H](c4ccccc4)N3[C@H](c3ccccc3OCCO)[C@@]13C(=O)Nc1ccc(C#CC4(O)CCCCCC4)cc13)CC2 | 1.1 | 0.159 | 0.0184 | 0.582 (inactive) | 0.366 | 1.13 | 0.368 | 0.511 | 0.383 | 0.275 | 1.35 | -2.18 | 0.246 | 0.545 | 0.222 | -0.0685 | 0.0048 | 0.151 | 1.34 | 1.56
7 | C=CCOC(=O)[C@@H]1[C@H]2C(=O)O[C@H](c3ccccc3)[C@H](c3ccccc3)N2[C@H](c2ccc(OCCOC(=O)[C@H]3C[C@H]4C(=O)N[C@@H](CCCCN(C)C)C(=O)N4[C@H]3c3cccc(OCCO)c3)cc2)[C@@]12C(=O)Nc1ccc(I)cc12 | 1.41 | 0.097 | -0.0926 | 0.348 (inactive) | 1.02 | 1.32 | 0.605 | 1.32 | 0.626 | 0.208 | 1.42 | -1.14 | 0.724 | 0.993 | -0.069 | -0.13 | 0.123 | -0.0863 | 1.03 | 2.07
8 | COC(=O)[C@@]1(Cc2ccccc2)[C@H]2c3cc(C(=O)N4CCCC4)n(Cc4cc(F)cc5c4OCOC5)c3C[C@H]2CN1C(=O)c1ccccc1 | 1.54 | 0.513 | 1.1 | -0.955 (inactive) | 1.22 | 0.0232 | -0.12 | 0.286 | -0.66 | 0.538 | 0.0951 | -0.592 | -0.655 | 1.08 | 0.641 | 0.14 | 0.688 | 1.93 | 1.74 | 0.468
9 | O=C1OC[C@@H](c2ccccc2)N2CC(/C=C/c3ccccc3)=CC12 (stereo not given in full) | -0.0726 | -0.144 | 0.537 | -0.521 (inactive) | -0.529 | -0.511 | -2.06 | -1.16 | -1.15 | 0.0575 | -1.13 | -0.557 | -1.43 | -0.353 | -0.221 | -0.284 | -0.2 | -0.0118 | -0.383 | -0.273
10 | C=CCN1C(=O)[C@]2(CC=C)N=C(c3ccc(OCCCO)cc3)O[C@@H]2c2ccccc21 | 1.08 | 0.945 | 1.1 | -0.436 (inactive) | 0.506 | 0.777 | 0.925 | 1.18 | 0.95 | 1.38 | 1.37 | -2.63 | 0.503 | 1.94 | 0.541 | 0.123 | 0.0253 | 0.0962 | 1.14 | 1.08
11 | O=C1O[C@@H](c2ccccc2)[C@@H](c2ccccc2)N2[C@@H](c3ccccc3OCCO)[C@]3(C(=O)Nc4ccc(C#CC5=CCCCC5)cc43)[C@@H](C(=O)NC[C@H](O)c3ccccc3)[C@H]12 | 1.3 | -0.108 | -0.149 | -1.13 (inactive) | 0.717 | 1.3 | 0.496 | 1.22 | 0.352 | 0.623 | 1.35 | -3.33 | 0.556 | 1.08 | 0.0728 | 0.0388 | -0.0709 | 0.0483 | 0.519 | 1.31
12 | CON(C)C(=O)C=C1C[C@@H](c2cccc(Cl)c2)O[C@@H](c2cccc(Cl)c2)O1 | 1 | 0.0204 | -0.126 | -1.16 (inactive) | -0.148 | 0.846 | -0.185 | 0.243 | 0.484 | 0.9 | 0.151 | -3.11 | 0.158 | 0.389 | 0.3 | -0.0704 | 0.134 | -0.389 | 0.525 | 0.764
13 | C=CCN1Cc2ccccc2C[C@@]2(N=C(c3ccc(OCCCO)cc3)O[C@H]2c2ccccc2)C1=O | 0.907 | 0.189 | 0.512 | 6.55 (inactive) | 1.17 | 1.26 | 0.147 | 0.363 | 0.0968 | 1.03 | 1.46 | -3.08 | 0.473 | 2.97 | -0.398 | 0.0873 | 0.19 | -0.179 | 1.2 | 1.15
14 | CCCCN1CC=CC23O[C@@H]4/C=C\CCC(C)OC(=O)C4[C@H]2C(=O)N(CCCCCCO)[C@@H]3C1=O (stereo not given in full) | 0.906 | -0.264 | 0.402 | 0.142 (inactive) | 0.107 | -0.782 | -0.63 | -1.04 | -0.842 | 0.703 | 0.111 | -0.0691 | -0.567 | 0.119 | 0.282 | 0.0321 | -0.0709 | -0.168 | 1.47 | -0.637
15 | C=CCNC(=O)[C@@H]1[C@H]2C(=O)O[C@H](c3ccccc3)[C@H](c3ccccc3)N2[C@H](c2ccccc2OCCO)[C@@]12C(=O)N(C(=O)OCCOC)c1ccc(C#CC3=CCCCC3)cc12 | 1.26 | 0.057 | 0.144 | -1.1 (inactive) | 1.15 | 1.16 | 0.469 | 0.831 | 0.373 | -0.0496 | 0.829 | -2.12 | 0.167 | 0.743 | -0.0835 | -0.124 | -0.0553 | 0.394 | 1.15 | 1.59
